Assay results taken from PubChem BioAssay (NCI).
Values joined by “and” are separate entries in the source; they are usually repeats but may differ in a detail not shown here. Equal values may be shown once. About 83,000 compounds went through this panel and 20% of them were active in at least one assay; those are over-represented in the sample as a whole.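 Growth was measured after 48 h exposure to one concentration of compound in 96-well plates. Values under 10 count as active.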 The source holds several records for some structures; these can differ, active in one and inactive in another. Active and inactive are the calls of the source.

tested on: SN12C renal; assay: NCI-60 one-dose screen, 48 h (100 = growth as untreated, 0 = no growth, -100 = all killed); conditions: 10 µM unless noted
Method: Growth inhibition of the SN12C human tumor cell line is measured as a screen for anti-cancer activity. Cells are grown in 96 well plates and exposed to the test compound for 48 hours. Compounds are tested at a single concentration, which is 10^-5 M for most compounds. The reported endpoint is percent growth (GI% or GIPRCNT), where numbers from 0 - 100% represent growth inhibition, and numbers from -100% - 0 represent cell death. For example, a value of 40 represents 60% growth inhibition. A value of 0 means no net growth occurred over the course of the experiment. A value of -40 indicates 40% of cells at the beginning of the experiment died by the end of the experiment. A value of -100 means all cells are dead at the end of the experiment.
NCI-60 Human Tumor Cell Lines Screen was performed using the standard one-dose NCI protocol, which is described in more detail at https://dtp.cancer.gov/discovery_development/nci-60/default.htm.
Compounds with GIPRCNT values below 10 were considered active. Activity score was based on GIPRCNT using the following formula: […]
Score is 0 for GIPRCNT values of 100 or above, 50 for GIPRCNT values of 0, and 100 for GIPRCNT values of -100.

Compound	growth
CC(=O)c1c(O)c(C)c(O)c2c1OC1=CC(=O)C(C(C)=O)C(=O)C12C (stereo not given)	143% (inactive)
O=C1C=CC(=O)c2c(O)c(CO)c(CO)c(O)c21	101% (inactive)
CCc1cnc2ccccc2c1/C=C/c1ccc(N(C)C)cc1	52.3% (inactive)
CCN(CC)CCNC(Cc1ccccc1)c1ccc(OCc2ccccc2)cc1 (stereo not given)	73.2% (inactive)
C[C@@]1(CO)[C@H](O)CC[C@@]2(C)[C@H]1CC[C@H]1C[C@@H]3C[C@@]12CC[C@@]3(O)COC(=O)CN	61.6% (inactive)
O=C(Cc1nc2cc(Cl)c(Cl)cc2nc1CC(=O)c1cccnc1)c1cccnc1	75% (inactive)
CCC(C)C(N)C(=O)NC(CC(N)=O)C(=O)NC(CC(C)C)C(=O)NC(CCCCN)C(=O)NC(C)C(=O)NC(CC(C)C)C(=O)NC(C)C(=O)NC(C)C(=O)NC(CC(C)C)C(=O)NC(C)C(=O)NC(CCCCN)C(=O)NC(CCCCN)C(=O)NC(C(=O)NC(CC(C)C)C(N)=O)C(C)CC (stereo not given)	89.5% (inactive)
COc1cc(NCc2ccc3nc(N)nc(N)c3c2C)cc(OC)c1OC (tested in a mixture with another compound)	44.7% (inactive)
Oc1c(Cl)cc(Cl)cc1C=NCC1CCC(CN=Cc2cc(Cl)cc(Cl)c2O)CC1 (stereo not given)	86.3% (inactive)
Cc1nc([N+](=O)[O-])c(Sc2nncc(-c3ccccc3)n2)n1C	86.8% (inactive)
CCN(CC)CC(O)c1cc(-c2ccc(Cl)cc2)nc2cc(Cl)ccc12 (stereo not given)	29.6% (inactive)
OC(c1cc(C23CC4CC(CC(C4)C2)C3)nc2c(Cl)cc(Cl)cc12)C1CCCCN1 (stereo not given)	-61.4% (active)
Clc1ccc(Cc2nc3ccccc3s2)cc1	86.1% (inactive)
Cc1oc2c(C)c3oc(=O)cc(C)c3cc2c1CCl	67.8% (inactive)
CCOc1ccc(C(CN2CCOCC2)C(C)=O)cc1OC (stereo not given)	86.6% (inactive)
Cc1cc(I)nc2ccccc12	109% (inactive)
O/N=C1\c2ccccc2-c2ccc(F)cc21	94.4% (inactive)
O=C(O)c1cccc2cccc(-c3c4ccc(=O)c(O)c-4oc4c(O)c(O)ccc34)c12	91% (inactive)
O=[n+]1c2ccccc2n([O-])c2cc(Cl)ccc21	62.3% (inactive)
NC(=Nc1nc(-c2ccccn2)cc2ccccc12)c1ccccn1	26.2% (inactive)

Compound	growth
CC(/C=N/NC(N)=S)Cc1ccc(C(C)C)cc1 (stereo not given)	69.8% (inactive)
CC(C)(C)c1ccc(CCO)cc1	91.8% (inactive)
CN1CCC(c2ccccc2)(c2ccccc2)C(=O)C1	101% (inactive)
c1ccc(-c2cc3cc4ccccc4cn3c2)cc1	87.6% (inactive)
O=C1c2ccccc2Cc2cccc(Cl)c21	97.3% (inactive)
CN(C)c1ccc(/C=C/c2nccc3ccccc23)cc1	75.6% (inactive)
CCCC[n+]1c(/C=C\c2c(OC)cc(OC)cc2OC)ccc2ccccc21	3.62% (active)
COc1c(C)c2c(c(O)c1C/C=C(\C)CCC(=O)O)C(=O)OC2	34.4% (inactive)
C=C(C(N)=O)C(N)C(=O)O (stereo not given)	108% (inactive)
CCCCCCCCc1cc(Cl)c(O)c(Cl)c1	103% (inactive)
CCC(C)(O)Cc1ccc(Cl)cc1 (stereo not given)	103% (inactive)
O=C1C(=O)c2cc([N+](=O)[O-])ccc2-c2ccccc21	-88.9% (active)
COc1ccc(/C=C2/C(=O)ON=C2C)cc1	95.6% (inactive)
CCCCCCCCCCCCN1C(C)=CS/C1=C\C=C\c1scc(C)[n+]1CCCCCCCCCCCC	18.2% (inactive)
CCN1/C(=C/C(C)=C/c2sc3ccc4ccccc4c3[n+]2CC)Sc2ccc3ccccc3c21	-84.9% (active)
CCc1cccc(CC)c1N1C(=O)C=CC1=O	129% (inactive)
OC(c1cc(-c2ccc(C(F)(F)F)cc2)nc(C(F)(F)F)c1)C1CCCCN1 (stereo not given)	-50.3% (active) and -86.4% (active) and 28.5% (inactive)
CCOC(=O)/C(=C\c1ccc2ccccc2c1)P(=O)(OCC)OCC	17% (inactive)
COC(=O)C(=[N+]=[N-])C(=O)c1ccc([N+](=O)[O-])o1	90.9% (inactive)
Cn1c(-c2ccccc2)c(/C=C/C2=[N+](C)c3ccccc3C2(C)C)c2ccccc21	7.02% (active)
